Assay results published in PubChem BioAssay (NCATS).
Records with an inconclusive call do not appear. The source made the active and inactive calls. Calls come from the whole dose curve; as a rule, active = well fitted curve in the direction sought with a large enough effect; inconclusive = small, poorly fitted or top-dose-only effect, or another doubt; inactive = no such curve, though single readings can be large; an effect the other way counts as inactive or inconclusive.

Assays:
[1] = tested on: Zika virus NS2B-NS3 protease (unlinked complex); assay: Primary screen GU Rhodamine qHTS for Zika virus inhibitors: Unlinked NS2B-NS3 protease assay (AID 1347159); settings: Recombinant ZIKV NS2B-NS3 protease, Rhodamine110 substrate fluorescence; series mostly up to 107 µM; note: nearly all actives have a fitted effect of over 60% in size
Summary of the method: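 Buffer 10 mM Tris-HCl pH 8.0, 0.01% Tween 20. Unlinked protease 25 nM; compound preincubation 15 min, RT, protected from light. Substrate Rhod110, 1.5 microM; ~15% conversion in 15 min.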

[2] = tested on: Zika virus NS2B-NS3 protease (linked construct); assay: Primary screen NINDS Rhodamine qHTS for Zika virus inhibitors (AID 1347160); settings: purified NS2B-NS3 protease, Rhodamine110 substrate fluorescence; series mostly up to 57.1 µM; note: nearly all actives have a fitted effect of over 55% in size
Summary of the method: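 Aprotinin served as in-plate control. Conditions: 25 nM linked NS2B-NS3, pH 8.0 Tris buffer, titrated compounds, 15 min preincubation and 15 min reaction with 1.5 microM Rhod110 substrate at room temperature.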

[3] = tested on: Zika virus NS2B-NS3 protease; assay: Primary screen GU AMC qHTS for Zika virus inhibitors (AID 1347154); settings: Zika NS2B-NS3 unlinked protease, AMC fluorogenic substrate; series mostly up to 54.1 µM; note: nearly all actives have a fitted effect of over 70% in size
Summary of the method: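 Unlinked Zika NS2B hydrophilic domain–NS3 protease complex at 25 nM in 10 mM Tris-HCl pH 8.0, 0.01% Tween 20, with an AMC peptide substrate. Fluorescence change (340/450 nm) over 15 min at room temperature, normalized to controls, fitted to 4-parameter Hill.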

[4] = qHTS of pediatric cancer cell lines to identify multiple opportunities for drug repurposing: Primary screen for Rh18 cells (AID 1347102); settings: Rh18 rhabdomyosarcoma viability, CellTiter-Glo luminescence, 48 h; series mostly up to 46 µM; note: nearly all actives have a fitted effect of over 65% in size
Summary of the method: (§1)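 Viability after 48 h compound treatment at 37C, 500-1,000 cells/well, read as ATP luminescence with CellTiter-Glo. Primary screens used 11-point (MIPE, 0.78 nM-46 µM) or 8-point (NPC, 0.59 nM-46 µM) final concentrations; follow-up screens used 11-point dilutions.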

[5] = qHTS of pediatric cancer cell lines to identify multiple opportunities for drug repurposing: Primary screen for OHS-50 cells (AID 1347103); settings: OHS-50 osteosarcoma viability, CellTiter-Glo luminescence, 48 h; series mostly up to 57.3 µM; note: nearly all actives have a fitted effect of over 40% in size
Summary of the method: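 Cells (500-1,000/well) rested 5 h, then received compounds for 48 h; metabolically active cells were measured by CellTiter-Glo luminescence. Final concentrations spanned up to 46 µM (MIPE, 11-point) or 0.59 nM-46 µM (NPC, 8-point) in primary screens, 11-point in follow-ups.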

[6] = qHTS of pediatric cancer cell lines to identify multiple opportunities for drug repurposing: Primary screen for RD cells (AID 1347104); settings: RD rhabdomyosarcoma viability, CellTiter-Glo luminescence, 48 h; series mostly up to 46 µM; note: nearly all actives have a fitted effect of over 55% in size
Summary of the method: (§2)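 Plated cells (500-1,000 per well, growth media) were allowed to settle for 5 hours, treated with compound dilutions for 48 hours, then lysed with CellTiter-Glo for 15 min at room temperature before luminescence reading.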

[7] = qHTS of pediatric cancer cell lines to identify multiple opportunities for drug repurposing: Primary screen for MG 63 (6-TG R) cells (AID 1347105); settings: MG 63 (6-TG R) viability, CellTiter-Glo, 48 h; series mostly up to 46 µM; note: nearly all actives have a fitted effect of over 50% in size
Summary of the method: as §2

[8] = qHTS of pediatric cancer cell lines to identify multiple opportunities for drug repurposing: Primary screen for control Hh wild type fibroblast cells (AID 1347106); settings: Hh wild-type fibroblast viability, CellTiter-Glo luminescence, 48 h; series mostly up to 46 µM;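 note: a drop in luminescence marks cytotoxicity and a rise apparent proliferation; nearly all actives have a fitted effect of over 55% in size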
Summary of the method: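 Cells (500-1,000/well) in growth media were settled 5 h at 37 degrees C, then given compounds for 48 h. Viability was read as CellTiter-Glo luminescence. Primary runs used MIPE at 11 points (0.78 nM-46 µM) and NPC at 8 points (0.59 nM-46 µM); follow-ups used 11 points.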

[9] = qHTS of pediatric cancer cell lines to identify multiple opportunities for drug repurposing: Primary screen for Rh30 cells (AID 1347107); settings: Rh30 rhabdomyosarcoma viability, CellTiter-Glo luminescence, 48 h; series mostly up to 46 µM; note: nearly all actives have a fitted effect of over 75% in size
Summary of the method: as §1

[10] = qHTS of pediatric cancer cell lines to identify multiple opportunities for drug repurposing: Primary screen for Rh41 cells (AID 1347108); settings: Rh41 rhabdomyosarcoma viability, CellTiter-Glo luminescence, 48 h; series mostly up to 46 µM;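 note: luminescence drop marks cytotoxic hits; nearly all actives have a fitted effect of over 70% in size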
Summary of the method: as §2

Measured: Potency

C=C1[C@H](CO)[C@@H](O)C[C@@H]1n1cnc2c(=O)[nH]c(N)nc21
inactive: [1] | [2]

N[C@H](CC(=O)O)C(=O)O
inactive: [3]

O=C(O)CCC(=O)c1ccc(-c2ccccc2)cc1
not listed: [1] | [2]
inactive: all other assays above
